Sampled rows, rich in hits. Any-hit rate of the full collection: about 2.9%.
ADAM10 inh – human ADAM10 inhibitors, primary screen, biochemical, QFRET, HTS. recombinant ADAM10, EDANS/DABCYL FRET peptide cleavage, 3 h. inhibition, % at 7 µM. hit rate 0.62% among 370,000. AID 720582, 2013;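 active means inhibition above a per-campaign cutoff equal to the mean of compounds falling between control-based bounds plus 3 SD, cut at about 20% in these data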
PLCb3 inh – human PLC-beta3 inhibitors, primary screen, biochemical, fluorescence | 1-phosphatidylinositol 4,5-bisphosphate phosphodiesterase beta-3 (Homo sapiens), Q01970 | Purified PLC-beta3, fluorogenic substrate | inhibition, % at 12.2 µM | hit rate 0.18% among 370,000 | AID 720704, 2013; in the data active means inhibition above about 11%
Target sequence (Q01970 whole entry, looked up): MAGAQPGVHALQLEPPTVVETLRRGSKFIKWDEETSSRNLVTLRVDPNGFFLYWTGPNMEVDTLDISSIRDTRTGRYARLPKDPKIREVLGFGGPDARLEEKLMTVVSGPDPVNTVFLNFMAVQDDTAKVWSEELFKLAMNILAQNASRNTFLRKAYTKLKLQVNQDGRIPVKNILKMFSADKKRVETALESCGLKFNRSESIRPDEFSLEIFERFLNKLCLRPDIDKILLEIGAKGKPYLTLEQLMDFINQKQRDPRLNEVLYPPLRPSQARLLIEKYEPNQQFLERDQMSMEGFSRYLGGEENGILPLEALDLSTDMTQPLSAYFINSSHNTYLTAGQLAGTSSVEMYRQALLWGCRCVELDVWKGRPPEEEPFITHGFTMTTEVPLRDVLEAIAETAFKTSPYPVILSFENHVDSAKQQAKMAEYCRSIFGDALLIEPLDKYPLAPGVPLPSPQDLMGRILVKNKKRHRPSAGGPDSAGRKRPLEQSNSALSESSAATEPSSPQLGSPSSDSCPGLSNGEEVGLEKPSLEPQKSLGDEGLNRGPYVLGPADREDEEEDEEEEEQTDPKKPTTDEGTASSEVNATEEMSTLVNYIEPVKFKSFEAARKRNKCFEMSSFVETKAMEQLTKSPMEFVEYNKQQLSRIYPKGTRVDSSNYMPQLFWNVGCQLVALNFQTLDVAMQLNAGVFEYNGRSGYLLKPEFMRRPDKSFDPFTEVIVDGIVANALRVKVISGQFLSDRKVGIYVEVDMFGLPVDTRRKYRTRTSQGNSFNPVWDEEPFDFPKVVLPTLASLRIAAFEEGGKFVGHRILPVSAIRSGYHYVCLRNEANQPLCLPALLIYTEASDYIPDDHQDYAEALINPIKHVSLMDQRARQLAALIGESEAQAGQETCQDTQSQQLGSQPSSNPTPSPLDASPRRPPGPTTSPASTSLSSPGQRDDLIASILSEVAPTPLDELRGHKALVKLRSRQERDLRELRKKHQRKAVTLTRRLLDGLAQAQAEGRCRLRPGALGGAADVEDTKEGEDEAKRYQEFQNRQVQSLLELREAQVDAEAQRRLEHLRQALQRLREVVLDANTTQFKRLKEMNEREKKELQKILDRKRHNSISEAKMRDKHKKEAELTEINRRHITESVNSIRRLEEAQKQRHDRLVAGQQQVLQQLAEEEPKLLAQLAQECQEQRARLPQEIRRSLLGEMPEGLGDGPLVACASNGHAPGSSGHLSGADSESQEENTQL
KLK7 zymogen act – proKLK7 zymogen activators, primary screen, biochemical, fluorescence intensity. activation, % at 7 µM. Kallikrein-7 (Homo sapiens), P49862. hit rate 0.9% among 370,000. AID 652039, 2013. purified proKLK7, EDANS-DABCYL substrate fluorescence; 100% is mature enzyme control, 0% vehicle;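 active means activation above the mean of all tested compounds plus 3 SD, computed per campaign excluding outliers beyond control limits, cut at about 13% in these data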
PLCg1 inh – PLC-gamma1 enzyme inhibitors, primary screen, biochemical, fluorescence, purified enzyme. 1-phosphatidylinositol 4,5-bisphosphate phosphodiesterase gamma-1 (Homo sapiens), P19174. fluorogenic substrate. inhibition, % at 12.2 µM. hit rate 0.84% among 370,000. AID 720700, 2013
ADAM17 inh – ADAM17 inhibitors, primary screen, biochemical, QFRET. recombinant ADAM17, EDANS/DABCYL FRET peptide cleavage. inhibition, % at 6.95 µM. hit rate 0.83% among 370,000. AID 720648, 2013;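 active means inhibition above the mean of compounds lying between control limits plus 3 SD, set per campaign, cut at about 8.5% in these data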
PLCg1 ctr – PLC-gamma1 enzyme inhibitors, counter-screen for PLC-beta3 inhibitor project, biochemical, fluorescence; shares compounds with PLCg1 inh; purified PLC-gamma1, fluorogenic substrate; inhibition, % at 12.3 µM; hit rate 3.1% among 3,300; AID 743258, 2014
PLCbeta3 conf – PLC-beta3 inhibitor confirmation, biochemical, fluorescence, purified enzyme; shares compounds with PLCg1 inh; fluorogenic substrate fluorescence; inhibition, % at 12.3 µM; hit rate 1% among 3,300; AID 743261, 2014; in the data active means inhibition above about 11%
Each line names hits and unclear results; the compound was inactive in the other large screens (follow-up assays come after a bar, where shown). Unless noted, no stated cut-off is given here; in the data, active means inhibition above about 9.5%; inactive means the rest.

CCC(OC(=O)C(NC(=O)c1ccccc1)c1ccccc1)C(=O)Nc1cc(C)on1 (stereo not drawn)	PLCg1 inh 12.4 | PLCg1 ctr inactive | PLCbeta3 conf inactive
C/C(=C/c1[nH]c(N)[n+](CC2CC2)c1Cc1ccccc1)Cn1[nH]c(=O)n(-c2ccccc2)c1=O	none
CCN(CC)C(=O)CC[C@@H]1CC[C@]2(CCCN(Cc3ccc(Br)cc3)C2)O1	none
CC(C)(C)c1ccc(-c2noc(CCC(N)=O)n2)cc1	none
CC(=O)N1CCCN(C(=O)C2CCN(c3ncnc4c3sc3cccc(F)c34)CC2)CC1	none
CC(=NN1CCN(Cc2ccccc2Cl)CC1)c1ccc(O)cc1	PLCg1 inh 16 | PLCg1 ctr inactive | PLCbeta3 conf inactive
Cc1ccc(C)c(S(=O)(=O)c2c(C)cc(C)nc2Cl)c1	none
COCC(O)CSc1c([N+](=O)[O-])nc(C)n1Cc1ccc(OC)c([N+](=O)[O-])c1 (stereo not drawn)	PLCg1 inh 10.2 | PLCg1 ctr inactive | PLCbeta3 conf inactive
O=c1[nH]c(C2CCN(S(=O)(=O)c3ccccc3)CC2)nc2c1nnn2Cc1ccc2c(c1)OCCO2	PLCg1 inh 10.0 | PLCg1 ctr inactive | PLCbeta3 conf inactive
O=C(NCCc1cccc(F)c1)c1cc2ccccn2n1	none
COc1cccc(C(=O)N[C@@H](CC(C)C)C(=O)N2CCC[C@H]2C(=O)NCc2ccccc2)c1	none
Fc1ccc(-c2cc(-c3cccs3)cc(-c3ccccc3)n2)cc1	PLCg1 inh 14 | PLCg1 ctr inactive | PLCbeta3 conf inactive
CC(=O)N(Cc1cccnc1)c1cccc(-c2nc3ccccc3s2)c1	PLCg1 inh 9.8 | PLCg1 ctr inactive | PLCbeta3 conf inactive
Cc1ccc(OCCn2c(CCNC(=O)C3CCCCC3)nc3ccccc32)cc1	none (no result: KLK7 zymogen act)
CCNC(=O)C1Cc2ccccc2CN1S(=O)(=O)c1ccc(F)cc1 (stereo not drawn)	none
FC(F)(F)C1=CC(c2ccc(Cl)cc2)=NCCN1	PLCg1 inh 11 | PLCg1 ctr inactive | PLCbeta3 conf inactive
CCc1cccc(Nc2cc(C)n(-c3cccc(CC)c3)c(=O)c2)c1	none
COCCCN1C(=O)[C@H](CC(=O)N2CCCC2)[C@]2(C(=O)OC)CCCCC=C12	none
CCOC(=O)[C@@]12CCCC=C1N(CCc1ccc(Cl)cc1)C(=O)[C@H]2CC(=O)N1CCC(c2ccccc2)CC1	none
O=C(OCc1ccccc1C(F)(F)F)c1cc([N+](=O)[O-])ccc1N1CCOCC1	PLCg1 inh 10 | PLCg1 ctr inactive | PLCbeta3 conf inactive
Cc1ccc(NC(=O)CSc2nnc(C3CCCCC3)n2N)cc1F	PLCg1 inh 13 | PLCg1 ctr inactive | PLCbeta3 conf inactive
O=C(COC(=O)C1=COCCO1)Nc1ccccc1Oc1ccccc1	PLCb3 inh 11 | PLCg1 ctr inactive | PLCbeta3 conf inactive
Cc1cnnc2c1-c1no[n+]([O-])c1CC2	PLCg1 inh 13 | PLCg1 ctr inactive | PLCbeta3 conf inactive
Cc1cc(NC(=O)CN2CCN(C/C=C/c3ccccc3)CC2)c([N+](=O)[O-])cc1C	PLCg1 inh 9.5 | PLCg1 ctr inactive | PLCbeta3 conf inactive
COc1ccc(C(=O)c2c(-c3ccc(OC)cc3)oc3ccccc23)cc1	none
Cn1c(=O)c2c(-c3ccccc3)n(-c3ccccc3)cc2n(C)c1=O	none
Cc1ccc2c(c1)[C@H]1[C@H](CO2)[C@H](c2ccccc2)[C@]2(C)C(=O)N(Cc3ccc(F)cc3)CC(=O)N12	none
CCOC(=O)C1=C(C)OC2(O)c3ccccc3C(=O)C12O (stereo not drawn)	PLCg1 inh 10 | PLCg1 ctr inactive | PLCbeta3 conf inactive
O=C(NC1CCC1)C1CCC(=O)N(Cc2cccc(F)c2)C1 (stereo not drawn)	PLCg1 inh 10 | PLCg1 ctr inactive | PLCbeta3 conf inactive
CC(C)(C)c1ccc(S(=O)(=O)NC(=O)C2(C)CCN2C(=O)C2CCCCC2)cc1 (stereo not drawn)	none
CCN(CC(=O)Nc1ccccc1C(F)(F)F)C(=O)c1oc2c(Cl)cccc2c1C	PLCg1 inh 12.7 | PLCg1 ctr inactive | PLCbeta3 conf inactive
Cc1ccc(OCCn2c(CCNC(=O)C3CCCCCC3)nc3ccccc32)cc1	PLCb3 inh 11.8, PLCg1 inh 17.1 (no result: KLK7 zymogen act) | PLCg1 ctr 9.6 | PLCbeta3 conf inactive
Oc1ccc(/C=N/NC(=S)Nc2cccnc2)c(O)c1O	PLCg1 inh 11.5 | PLCg1 ctr inactive | PLCbeta3 conf inactive
CC1=NN(c2ccccc2)C(=O)/C1=C/C=C/c1ccccc1	none
O=C(c1cccc(S(=O)(=O)N2CCN(c3ccc(F)cc3)CC2)c1)N1CCCC(C(F)(F)F)C1 (stereo not drawn)	PLCg1 inh 10.3 | PLCg1 ctr 13.7 | PLCbeta3 conf inactive
COc1cc(O)ccc1/C=N/NC(=O)c1ccc([N+](=O)[O-])cc1	none
CCSC1=C(C#N)C2(CCCCC2)C(C#N)C(=O)N1 (stereo not drawn)	PLCg1 inh 12.8 | PLCg1 ctr inactive | PLCbeta3 conf inactive
CCOC(=O)Cc1csc(SCC(=O)c2c(N)n(CC(C)C)c(=O)n(C)c2=O)n1	PLCg1 inh 10.4 | PLCg1 ctr inactive | PLCbeta3 conf inactive
COc1ccc(N2CCN(Cc3nc4c(c(=O)n(C)c(=O)n4C)n3CCc3ccccc3)CC2)cc1	PLCg1 inh 13 | PLCg1 ctr inactive | PLCbeta3 conf inactive
Cc1nn(-c2cc(C(F)(F)F)ccc2Cl)c2nc(C(F)(F)F)[nH]c(=O)c12	PLCb3 inh 11.7 | PLCg1 ctr inactive | PLCbeta3 conf inactive
COC(=O)N1C[C@H](Oc2ncccn2)[C@H]2C[C@@H]1c1ccccc1O2	none
O=C(COC(=O)c1cc(-c2cccs2)nn1-c1ccccc1)Nc1cccc([N+](=O)[O-])c1	none
O=c1oc2c3c4c(cc2s1)CCCN4CCC3	none
O=C(CCNC(=O)c1ccc([N+](=O)[O-])cc1)Nc1ccc(F)cc1	none
COc1ccc(CNCCC(c2ccccc2)c2ccc(OC(C)C)cc2)cc1OC (stereo not drawn)	PLCg1 inh 11 | PLCg1 ctr inactive | PLCbeta3 conf inactive
Fc1ccccc1-c1n[nH]c(=S)n1N=Cc1ccc(-c2ccccc2)cc1	none
CN1OC[C@@H]2CN(C(=S)NCCc3ccccc3)[C@H](c3ccc(N4CCCCC4)cc3)C[C@@H]21	none
